# Test results from PubChem BioAssay (NCI).
# The panel holds about 83,000 compounds, 20% with a hit somewhere; the sample as a whole holds those more often.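 48-hour exposure, single concentration, 96-well plates; percent growth endpoint where 0 means no net growth. Active: below 10.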 Unmarked numbers belong to inactive results. Activity calls are given as the source filed them.
# System: MDA-MB-468 breast
# Experiment: NCI-60 one-dose screen, 48 h (100 = growth as untreated, 0 = no growth, -100 = all killed)
# Conditions: 10 µM unless noted
row,SMILES,growth
1,O=C1Nc2cc(Cl)ccc2Oc2cc(Oc3ccccc3)ccc21,1.71% (active)
2,O=Nc1ccc(O)c(=O)cc1,-53.1% (active)
3,CC1(C)CC[C@]2(C(=O)Nc3ccccn3)CC[C@]3(C)C(=CC[C@@H]4[C@@]5(C)C/C(=C/c6cccnc6)C(=O)C(C)(C)[C@@H]5CC[C@]43C)[C@H]2C1,17.2%
4,COC1/C=C/OC2(C)Oc3c(C)c(O)c4c(O)c(c(C=NOC(c5ccccc5)c5ccccc5)c(O)c4c3C2=O)NC(=O)/C(C)=C/C=C/C(C)C(O)C(C)C(O)C(C)C(OC(C)=O)C1C (stereo not given),3.6% (active)
5,NC(=O)CC(NC(=O)COc1ccc(Cl)cc1Cl)C(=O)O (stereo not given),108%
6,C/C(=N\O)[C@H]1C[C@]23CC[C@]4(C)[C@H](CC[C@@H]5[C@@]6(C)CC/C(=N/O)C(C)(C)[C@@H]6CC[C@]54C)[C@H]2[C@H](C)C1(C)OC3,103%
7,COCCNc1ccc2c3c(cccc13)C(=O)N(CCN(C)C)C2=O,45.2%
8,C[C@H]1[C@H](OC(=O)CCC(=O)O)O[C@@H]2O[C@]3(C)CC[C@H]4[C@H](C)CC[C@@H]1[C@@]24OO3,29.1%
9,COc1cccc(-c2nc3occn3c2-c2ccnc(NCCCNS(=O)(=O)c3ccc(C(F)(F)F)cc3)n2)c1,81.6%
10,COC(=O)c1c2c(c(C)[n+]([O-])c1C)C(=O)C=C(NCc1cccc(OC)c1)C2=O,-67.8% (active)
11,O=[N+]([O-])c1cc(NS(=O)(=O)c2ccccc2)ccc1NS(=O)(=O)c1ccccc1,92.9%
12,Cc1cc(NC(=O)c2cnc(N3CCN(CCOCCOCCOCCOCCC(=O)N[C@H](C(=O)N4C[C@H](O)C[C@H]4C(=O)N[C@@H](C)c4ccc(-c5scnc5C)cc4)C(C)(C)C)CC3)cn2)c2ncccc2c1,-57.9% (active)
13,CCCC(=O)NC(c1cccnc1)c1cc(C(C)=O)c2cccnc2c1O (stereo not given),15.8%
14,CC1=C(C(=O)OCc2ccccc2)C(c2ccc3c(c2)OCO3)n2c(nc3ccccc32)N1 (stereo not given),15.8%
15,Cc1c(C)c(C)c([N+](=O)[O-])c([N+](=O)[O-])c1C,82.1%
16,COc1cc2cc(Oc3ccc(NC(=O)Nc4ccc(Cl)c(Cl)c4)cc3)c(C)nc2cc1OCCN1CCCCC1,103%
17,CC1=C(C)C(=O)C(Nc2cccc(C(F)(F)F)c2)=C(Br)C1=O,-61.4% (active)
18,COC(=O)[C@]12CC[C@@H](C)[C@H](C)[C@@H]1C1=CC[C@@H]3[C@@]4(C)CC(=O)[C@H](OC(=O)c5ccco5)[C@@]5(C)COC(=C45)C[C@@]3(C)[C@]1(C)CC2,8.15% (active)
19,COc1cccc2c1O/C(=C\c1c([N+](=O)[O-])ncn1C)C2=O,101%
20,CC1=CCC(OC(=O)C(C)(O)CCC(O)(C(=O)OC2(C)C=CC(O)(C(C)C)CC2)C(C)C)(C(C)C)CC1 (stereo not given),107%
21,Cc1ccc2c(n1)C[C@H](C(C)(C)O)CC[C@H]2C,108%
22,COc1ccccc1N1CCN(CCn2c(=O)c3c(c4ccccc4n3C)n(C)c2=O)CC1,92%
23,COC(=O)c1nc(-c2ccccc2)oc1S(=O)(=O)N1CCN(c2ccc(OC)cc2)CC1,22.6%
24,CC1=CCc2ccccc21,115%
25,C=CC1=NC(C)(C)CC(C)O1 (stereo not given),109%
